Bioassay records as filed in PubChem BioAssay.
DAX1 inh-1: inhibitors of human orphan nuclear receptor DAX1 (NR0B1). HEK293 Gal4-DAX1 luciferase reporter, luminescence. P51843. 340,000 tested, 0.99% active. inhibition, % at 6.75 µM;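 active means inhibition above the mean over all tested compounds plus 3 SD, cut at about 4.2% in these data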;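 further: 0% = DAX1-transfected cells with DMSO and 100% = empty-vector control cells with DMSO; inhibition shows as a rise in luminescence from relieved DAX1 repression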
Target sequence (P51843 207-470 limits assumed): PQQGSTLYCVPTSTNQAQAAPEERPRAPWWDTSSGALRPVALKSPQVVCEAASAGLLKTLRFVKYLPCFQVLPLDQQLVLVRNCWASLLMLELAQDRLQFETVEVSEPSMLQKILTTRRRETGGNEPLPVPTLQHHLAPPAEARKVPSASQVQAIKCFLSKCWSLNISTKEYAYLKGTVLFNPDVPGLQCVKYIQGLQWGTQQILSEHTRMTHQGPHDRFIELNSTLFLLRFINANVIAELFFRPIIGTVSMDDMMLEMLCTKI
ssDAF-12 act: S. stercoralis DAF-12 activation, primary screen. AID 652126. 370,000 tested, 1% active. HEK293 ssDAF-12/GRIP1 lit1-tk-luc reporter, luminescence; % of 3 µM dafachronic acid response. activation, % at 6.8 µM;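 active means activation above the mean over all tested compounds plus 3 SD, cut at about 0.9% in these data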;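 further: 0% = DMSO-only wells and 100% = 3 µM delta7-dafachronic acid wells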
hcDAF-12 act: activators of H. contortus DAF-12 nuclear receptor; HEK293 hcDAF-12 lit1-tk-luc reporter, luminescence; 0% DMSO, 100% Δ7-dafachronic acid; activation, % at 6.8 µM; 370,000 tested, 1.4% active; AID 652067;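 active means activation above the mean of all tested compounds plus 3 SD, cut at about 5.5% in these data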;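 further: 100% = response to 3 µM Δ7-dafachronic acid high control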
DAX1 inh-2: inhibitors of DAX1 repression of SF-1 activated StAR promoter; inhibition, % at 6.8 µM; HEK293T StAR-luciferase reporter, SF-1/DAX-1 repression relief; AID 652010; 370,000 tested, 1.1% active;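 active means inhibition above the mean over all tested compounds plus 3 SD, cut at about 3.6% in these data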;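 further: 0% = DAX-1 cells with DMSO and 100% = cells lacking DAX-1 with DMSO; higher inhibition means more luminescence from relief of DAX-1 repression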
hgDAF12 agonist: activates the H. glycines DAF-12 receptor ligand-binding domain; HEK293 GAL4-hgDAF12 UAS-luciferase reporter, agonist luminescence; normalized to butyrate control; activation, % at 6.8 µM; 370,000 tested, 1.8% active; AID 687014;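 active means activation above a cutoff set at the mean of all screened compounds plus 3 SD, cut at about 10% in these data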;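 further: 0% = DMSO wells and 100% = sodium butyrate wells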
AHR act: activators of human aryl hydrocarbon receptor. AHR-responsive luciferase reporter cells, luminescence. activation, % at 5 µM. 320,000 tested, 2.5% active; in the data active means activation above about 47%;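 further: 0% = vehicle wells and 100% = reference agonist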
* = called active by the depositor; nt = no result given. Hits are enriched below; roughly 5.7% of the tested compounds scored in any of these assays.

SMILES	DAX1 inh-1	ssDAF-12 act	hcDAF-12 act	DAX1 inh-2	hgDAF12 agonist	AHR act
CC(NC(=O)Nc1ccccc1F)C(C)(C)C (configuration not stated)	-1.0	-1.1	0.3	-0.4	0.3	1.7
O=C(O)c1nccnc1C(=O)Nc1ccc(S(=O)(=O)N2CCOCC2)cc1	0.9	1.8*	-0.5	-0.3	-2.8	-1.2
Cc1ccccc1-c1cc(=O)c2ccccc2o1	0.8	-1.5	-2.7	-0.2	0.6	12.0
Clc1ccccc1N1CCN(Cc2c[nH]c3ccccc23)CC1	-1.0	0.1	2.6	-0.4	1.1	8.8
COC(=O)CNc1nc(Cl)nc(NC2CCCCC2)n1	1.2	-0.3	-0.6	0.2	-0.7	nt
COc1cc2cc(-c3ccc(O)cc3O)nc(C)c2cc1OC	3.1	-0.5	-1.1	-1.2	-2.5	48.1*
COc1cc2cc(C(=O)N(C)Cc3ccccc3)[nH]c2cc1OC	0.9	-0.1	1.3	0.5	-1.0	nt
CN(C)C(CNC(=O)CCc1nc2ccccc2s1)c1ccccc1 (configuration not stated)	5.5*	-0.5	-1.6	-0.1	-1.7	-0.9
O=C(CSc1nc2ccccc2[nH]1)N/N=C/c1ccncc1	nt	-1.4	1.4	0.0	-0.4	14.5
O=C(O)CCCN=CC1=C(O)CNC1=O	-0.8	-0.7	0.2	-0.6	0.2	0.6
COc1ccc(Cl)cc1NC(=O)C/C(C)=N/NC(=O)CC#N	0.4	-0.2	2.5	-1.1	2.0	71.9*
COc1ccc(C(=O)N/C(N)=N/c2nc3ccccc3o2)cc1	-1.0	-0.9	-1.5	-0.9	1.0	40.8
CC1(C)C2CCC(CN)C1C2 (configuration not stated)	5.3*	-1.1	-1.8	0.1	3.7	nt
O=S(=O)(Nc1c(O)ccc2ccccc12)c1ccccc1	-1.3	0.4	3.4	1.0	0.5	54.3*
Cc1cc(C)n2nc(-c3sccc3-n3c(C)ccc3C)cc2n1	-0.4	-1.3	-1.0	-0.1	1.9	52.0*
CCOc1ccc(-c2c(C(=O)N/N=C/c3cccnc3)nnn2-c2nonc2N)cc1	-0.7	-1.5	-1.5	0.1	-0.8	14.0
O=C(O)c1cc(S(=O)(=O)Nc2ccc3cn[nH]c3c2)ccc1O	0.7	1.0*	4.6	-0.3	4.4	27.0
CNC(=O)c1[nH]cnc1C(=O)Nc1cccc(Cl)c1	0.1	-0.9	1.4	-0.1	2.9	54.8*
Cc1ccc(C)c(S(=O)(=O)/N=C2\C=C(NS(=O)(=O)c3ccccc3)C(=O)c3ccccc32)c1	2.1	0.5	0.0	-0.6	0.9	74.2*
COC(=O)C1=C(C)N(Cc2ccc(C(F)(F)F)cc2)C(=NCc2ccccc2)NC1c1ccccc1 (configuration not stated)	nt	-0.8	0.1	-0.3	2.8	nt
N#CCC(=O)Nc1ccc(C(=O)OCC(=O)NC(=O)Nc2ccc3c(c2)OCCO3)cc1	1.8	-0.4	3.8	4.2*	9.6	4.2
O=C(COC(=O)c1cc2ccccc2cc1O)Nc1cccnc1Cl	0.4	1.0*	4.2	-0.3	1.5	8.6
O=C1Nc2cc(C(F)(F)F)ccc2N2CCCCC12 (configuration not stated)	0.1	-0.6	-0.6	-0.6	-2.0	73.8*
COc1ccc(CC(=O)NCC2CCCN(Cc3ccc(F)cc3F)C2)cc1 (configuration not stated)	-0.8	0.5	5.2	0.6	11.6*	0.0
OCCCNc1ncnc2c1ncn2[C@H]1CN(Cc2ccc3c(c2)OCO3)C[C@@H](CO)O1	nt	-1.2	6.3*	-0.1	-0.9	nt
SMILES	DAX1 inh-1	ssDAF-12 act	hcDAF-12 act	DAX1 inh-2	hgDAF12 agonist	AHR act
COc1ccc(C#Cc2c(-c3ccsc3)oc3ccc(-c4cc(OC)c(OC)c(OC)c4)cc23)cc1	0.4	-0.7	5.6*	-0.6	4.2	1.0
O=C(/C=C\c1ccccc1[N+](=O)[O-])Nc1ccccc1	2.9	0.0	4.0	0.8	10.8*	40.2
COc1ccccc1NC(=O)Cn1c(C)nc2c(sc(=S)n2Cc2ccco2)c1=O	-0.5	-1.2	-0.2	-1.5	-1.3	3.1
Cc1nnc(NC(=O)Nc2cccc(Cl)c2)s1	0.2	0.4	0.6	0.9	11.2*	71.2*
CCOC(=O)c1c(S(=O)(=O)NCC(C)c2ccccc2)c(C)n(C)c1C (configuration not stated)	-0.1	-1.1	-1.3	0.7	0.2	2.0
Nc1ncnc2c1ncn2[C@@H]1O[C@H](CNS(=O)(=O)c2cc(S(=O)(=O)c3ccccc3)cs2)[C@@H](O)[C@H]1O	-0.2	-0.8	1.1	-3.2	1.9	nt
